Sampled rows, rich in hits. Any-hit rate of the full collection: about 1.4%.
GLD-1 RNA inh: GLD-1/TGE RNA complex disruptors, primary screen, biochemical, fluorescence polarization; Female germline-specific tumor suppressor gld-1 (Caenorhabditis elegans), Q17339; purified GLD-1 + fluorescein TGE RNA; inhibition, % at 5.96 µM; 320,000 tested, 0.44% active;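 active means percent inhibition above a per-plate cutoff, the plate mean of test compounds plus 3 SD, cut at about 30% in these data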
eLon inh: inhibitors of E. coli Lon protease, primary screen, biochemical, fluorescence polarization | 360,000 tested, 0.42% active | purified E. coli Lon protease | AID 602123, 2011 | P0A9M0 | inhibition, % at 7.94 µM; in the data active means inhibition above about 13%, passing the limit was not always enough
Bcl-xL primary: inhibitors of human Bcl-xL, primary screen, biochemical, fluorescence polarization, HTS; AID 2129, 2009; 320,000 tested, 0.7% active; inhibition, % at 10.9 µM; GST-Bcl-xL / FITC-Bim BH3 peptide fluorescence polarization;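 active means inhibition above the mean of all tested compounds plus 3 SD, cutoff set per campaign, cut at about 30% in these data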;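 further: inhibitors lower millipolarization by displacing the labeled peptide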
MCL1 BIM primary: inhibitors of MCL1 binding to BIM-BH3, primary screen, biochemical, fluorescence polarization; GST-MCL1 / FITC-Bim-BH3 fluorescence polarization; inhibition, % at 10.9 µM; 320,000 tested, 0.68% active;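 active means inhibition above the mean inhibition of all tested compounds plus 3 SD, set per campaign, cut at about 40% in these data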;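 further: higher means more loss of mP so more displacement of Bim peptide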
MEX-5 binding: MEX-5 zinc finger RNA-binding disruptors – biochemical, C. elegans, fluorescence polarization, MLPCN library, primary screen; 300,000 tested, 0.38% active; Zinc finger protein mex-5 (Caenorhabditis elegans), Q9XUB2; MEX-5/FITC-TCR2 RNA binding; active compounds read low; activity score (negative = inhibition of binding), % at 10 µM; AID 1832, 2009;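 active means inhibition past about -25% in most replicates, and total fluorescence under double the plate's negative control median, limit read from the data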
Target sequence (Q9XUB2 whole entry, looked up): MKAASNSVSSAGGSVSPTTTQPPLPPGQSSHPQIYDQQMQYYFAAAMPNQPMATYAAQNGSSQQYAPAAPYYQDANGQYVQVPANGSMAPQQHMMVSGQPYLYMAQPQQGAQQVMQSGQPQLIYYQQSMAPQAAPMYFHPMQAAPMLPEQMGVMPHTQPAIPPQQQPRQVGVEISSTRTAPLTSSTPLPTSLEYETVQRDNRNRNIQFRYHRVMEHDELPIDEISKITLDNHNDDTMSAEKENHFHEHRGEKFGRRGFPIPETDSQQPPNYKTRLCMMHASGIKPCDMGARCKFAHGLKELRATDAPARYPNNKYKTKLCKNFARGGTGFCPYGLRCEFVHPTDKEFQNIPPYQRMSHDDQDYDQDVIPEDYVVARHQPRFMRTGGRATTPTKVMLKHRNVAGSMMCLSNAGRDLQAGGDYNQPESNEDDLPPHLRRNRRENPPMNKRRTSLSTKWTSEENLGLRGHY
Each line names hits and unclear results; the compound was inactive in the other large screens.

CC(=O)c1ccccc1NC(=O)COC(=O)c1cc[n+]([O-])cc1	none (no result: Bcl-xL primary, MCL1 BIM primary, MEX-5 binding)
CN1c2ccccc2N(C)C1(C)c1cccc2ccccc12	Bcl-xL primary 43
O=C(c1ccc([N+](=O)[O-])cc1)n1nc(-c2ccccc2)nc1NCc1ccc(F)cc1	Bcl-xL primary 38
Cc1ccc(F)cc1NC(=O)COC(=O)c1ccc2ncsc2c1	none (no result: MEX-5 binding)
CC(=O)OC[C@@H]1CN(Cc2ccccc2)C[C@H](n2cnc3c(NCc4ccc(F)cc4)ncnc32)O1	none (no result: GLD-1 RNA inh, Bcl-xL primary, MCL1 BIM primary, MEX-5 binding)
CCCNC(=O)c1c(N)n(-c2ccc3c(c2)OCO3)c2nc3ccccc3nc12	none
O=S1(=O)CC(N2CCN(CCO)CC2)CN1Cc1cn(Cc2ccccc2C(F)(F)F)nn1 (configuration not stated)	none (no result: GLD-1 RNA inh, Bcl-xL primary, MCL1 BIM primary, MEX-5 binding)
Cc1cccc(CN(CC(=O)N/N=C/c2cccs2)S(=O)(=O)c2ccc(Cl)cc2)c1	none
Cn1ccnc1Sc1nc2ccccc2nc1NS(=O)(=O)c1ccccc1	GLD-1 RNA inh 38.8, Bcl-xL primary 34.4
COc1ccc2cc(C(C)=O)c(=O)oc2c1	none
Cc1ccc2cccc(OCc3ccccc3)c2n1	none
Cc1nc(S/C(=C\c2ccc(-c3ccc(C(=O)O)c(Cl)c3)o2)C(=O)O)n[nH]1	MEX-5 binding -90.9 (no result: GLD-1 RNA inh, Bcl-xL primary, MCL1 BIM primary)
CCN1/C(=C/c2ccc3cc(C)cc(C)c3[n+]2CC)Sc2cc(C)ccc21	none (no result: GLD-1 RNA inh, Bcl-xL primary, MCL1 BIM primary, MEX-5 binding)
O=C(C[n+]1cn(C(F)F)c2ccccc21)c1ccc(OC(F)F)cc1	none
C=CC1=C2C=C(C3CC3)N(CC3CC3)C=C2C(=O)C(C)(OC(=O)c2ccco2)C1=O (configuration not stated)	none
Cc1ccc2c(CN3CCN(Cc4ccccc4)CC3)cc(=O)oc2c1	none
O=C/C=C/c1c(-c2ccccc2)cc2oc3ccccc3cc1-2	none
Cc1c(NC(=O)Nc2cccc(F)c2)c(=O)n(-c2ccccc2)n1C	GLD-1 RNA inh 121
CCOC(=O)Cn1c2ccc(OC)cc2c2nc3ccccc3nc21	MEX-5 binding -101.8
Cn1ncc(N)c1C(=O)Nc1cccc(C(F)(F)F)c1	Bcl-xL primary 41.0
CC1CN(Cc2c(O)ccc3c2oc(=O)c2ccccc23)CC(C)O1 (configuration not stated)	MEX-5 binding -29
Cc1ccc(S(=O)(=O)NC(C(=O)Oc2ccc3c(C(F)(F)F)cc(=O)oc3c2)c2ccccc2)cc1 (configuration not stated)	GLD-1 RNA inh 47, Bcl-xL primary 45, MCL1 BIM primary 42
COc1ccccc1C1C(C#N)=C(N)N(N(C)C)C2=C1C(=O)CC(C)(C)C2 (configuration not stated)	none
CCC/C(C#Cc1cc(OC)cc(OC)c1)=C1/c2ccccc2C(=O)N1c1ccccc1	none (no result: Bcl-xL primary, MCL1 BIM primary, MEX-5 binding)
Cc1ccccc1NC(=S)NCc1ccc2[nH]c3c(c2c1)CCCC3	none
COC(=O)CCCC1=CC2=CC(=O)C(C)(OC(=O)c3cccs3)C(=O)C2=CN1c1ccccc1 (configuration not stated)	none
CC(=O)c1ccc(S(=O)(=O)N2CCN(CC(=O)Nc3ccnn3C3CCCC3)CC2)cc1	none (no result: GLD-1 RNA inh, Bcl-xL primary, MCL1 BIM primary, MEX-5 binding)
COC(=O)C1(C)NC(c2ccco2)C2C(=O)N(c3ccc(F)cc3)C(=O)C21 (configuration not stated)	none
NC(=Nc1ccc(N)cc1)C(N)=Nc1ccc(N)cc1	MEX-5 binding -29.7
CN1C(=O)NC(c2cccc(F)c2)C2=C1CC(C)(C)CC2=O (configuration not stated)	Bcl-xL primary 35.5
COc1ccc(CN(CC2CCC(C(=O)O)CC2)C(=S)Nc2ccccc2OC)cc1 (configuration not stated)	none
CCOc1cc(/C=C(\C#N)C(=O)Nc2ccccc2C(=O)O)ccc1OC(=O)c1ccc(C)cc1	none
CC(=O)N(Cc1ccccc1)c1ncc2c(n1)c(=O)c(C#N)c1ccccn12	Bcl-xL primary 33.7, MCL1 BIM primary 45.0
Cc1nc2ccccc2c(=O)n1NC(=O)C1CC1C (configuration not stated)	none
O=c1ccc2[n+]([O-])c3ccc(O)cc3oc-2c1	MEX-5 binding -81 (no result: GLD-1 RNA inh, Bcl-xL primary, MCL1 BIM primary)
CCOCCCNc1ccc(N2C(=O)C3CCCCC3C2=O)cc1[N+](=O)[O-] (configuration not stated)	none
Cc1ccc(O)c(-c2cc(C(=O)Nc3ccc(S(=O)(=O)Nc4nccc(C)n4)cc3)[nH]n2)c1	MEX-5 binding -29
CCN1/C(=C/C(C)=C/c2sc3ccccc3[n+]2CC)Sc2ccccc21	GLD-1 RNA inh active, Bcl-xL primary 33
CN(C(=O)CSc1nnc(CN2CCCC2)n1Cc1ccccc1)c1ccccc1	none
CC(=O)c1ccc2cccc3c2c1N=CN3C	Bcl-xL primary 33
